MEKK2 WT-MEK5 – raises or lowers MEK5 binding to wildtype human MEKK2 PB1 domain | binding response (% of control), % at 10 µM | Q9Y2U5 | AID 1531 | bead flow cytometry, Alexa488-MEK5 binding to MEKK2 WT; actives lie on both sides | actives 1.1% (n = 290,000); in the data active = binding response below about 67% or above about 130%
MEKK3 PB1 HTS – MEKK3-MEK5 PB1 interaction, increase or decrease | binding response (% of control), % at 10 µM | AID 1529 | actives 1.4% (n = 290,000) | Q99759 | bead-based flow cytometry, Alexa488-MEK5 binding to MEKK3; actives lie on both sides; 0 = blocked by unlabeled MEK5, 100 = vehicle;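 active = binding response more than 3 SD above or below the average of its plate-row segment, actives on both sides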;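 note: Alexa488 bead fluorescence after subtracting the streptavidin-only scavenger bead signal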
Target sequence (Q99759 whole entry, looked up): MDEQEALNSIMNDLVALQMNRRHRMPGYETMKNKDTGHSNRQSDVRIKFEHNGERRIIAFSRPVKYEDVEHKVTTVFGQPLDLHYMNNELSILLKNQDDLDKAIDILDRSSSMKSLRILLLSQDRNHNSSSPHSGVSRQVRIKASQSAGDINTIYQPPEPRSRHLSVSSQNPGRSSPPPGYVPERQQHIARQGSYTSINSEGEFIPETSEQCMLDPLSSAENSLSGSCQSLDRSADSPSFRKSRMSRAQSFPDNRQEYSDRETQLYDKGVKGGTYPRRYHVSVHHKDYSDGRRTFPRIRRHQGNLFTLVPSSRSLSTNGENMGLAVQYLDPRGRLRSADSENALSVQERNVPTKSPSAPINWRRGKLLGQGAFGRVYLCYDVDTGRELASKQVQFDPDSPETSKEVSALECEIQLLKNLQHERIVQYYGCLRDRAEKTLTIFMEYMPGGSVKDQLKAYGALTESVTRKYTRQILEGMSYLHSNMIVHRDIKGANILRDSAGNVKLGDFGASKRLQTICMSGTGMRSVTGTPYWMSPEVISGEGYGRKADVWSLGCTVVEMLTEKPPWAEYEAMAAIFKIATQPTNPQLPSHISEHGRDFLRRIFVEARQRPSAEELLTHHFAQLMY
MEKK2 mut-MEK5 – signal of MEK5 binding to mutant human MEKK2 PB1 domain; actives 0.35% (n = 290,000); bead flow cytometry, Alexa488-MEK5 binding to MEKK2 mutant; AID 1530; percent response, % at 10 µM; in the data active = percent response above about 24%, passing the limit was not always enough
Arbovirus inh – arbovirus infection inhibition. arbovirus infection cell-based antiviral screen. inhibition, % at 10 µM. actives 0.37% (n = 200,000). AID 1251; in the data active = inhibition above about 30%
Pf gametocyte – inhibitors of late stage P. falciparum gametocyte viability; P. falciparum stage V gametocytes, ATP luminescence, 24 h; inhibition, % at 10.9 µM; actives 0.065% (n = 150,000);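 active = inhibition above the mean plus 3 SD of compounds within the control limits, set per campaign, cut at about 38% in these data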
MEKK2wt confirm – raises or lowers MEK5 binding to wildtype human MEKK2, retest; shares compounds with MEKK3 PB1 HTS; bead flow cytometry, Alexa488-MEK5 binding to MEKK2 WT; actives lie on both sides; binding response (% of control), % at 10 µM; actives 2.4% (n = 5,900); in the data active = binding response below about 16% or above about 210%; inactive = in between
MEKK2mut confirm – signal of MEK5 binding to mutant human MEKK2, retest | AID 1893 | bead flow cytometry, Alexa488-MEK5 binding to MEKK2 mutant | shares compounds with MEKK3 PB1 HTS | percent response, % at 10 µM | actives 2% (n = 5,900); in the data active = percent response mostly above about 71%, no sharp cut-off; inactive = mostly below about 38%;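 note: higher means compound restores mutant binding toward wildtype level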
MEKK3-MEK5 inh – confirmation of inhibitors of MEK5 binding to human MEKK3; AID 1894; actives 1.8% (n = 5,900); shares compounds with MEKK3 PB1 HTS; bead flow cytometry, Alexa488-MEK5 binding to MEKK3; stronger effect = lower value; binding response (% of control), % at 10 µM;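 active = binding response below 72% of control, or above a set upper limit, though filed actives all read lower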
A number is an active result; n = inactive; x = not tested or not shown; [ ] = dose if it differs, or a comment. Most compounds without a hit are left out; they make up all but 2.4% or so of the library.

SMILES	MEKK2 WT-MEK5	MEKK3 PB1 HTS	MEKK2 mut-MEK5	Arbovirus inh	Pf gametocyte	MEKK2wt confirm	MEKK2mut confirm	MEKK3-MEK5 inh
COc1ccc(C2C(C(=O)Nc3cc(C)on3)c3ccccc3C(=O)N2C)cc1OC (centres undefined)	0.0[inhibitor]	0.0[inhibitor]	n	n	x	n	n	n
CCN1CCc2nc(NC(=O)c3ccc4c(c3)OCCO4)sc2C1	n	n	n	n	n	x	x	x
Cc1cc(C)cc(SCc2noc(C(=O)NCCCN3CCOCC3)c2C(=O)NCCCN2CCOCC2)c1	n	n	n	x	n	x	x	x
O=c1c(N2CCOCC2)c(N2CCOCC2)c1=O	n	42[inhibitor]	n	x	n	n	n	n
Cc1nn(Cc2ccccc2)c(C)c1NC(=O)CSc1n[nH]c(C)c1[N+](=O)[O-]	n	134	n	n	n	n	n	n
COC(=O)c1ccc(C2C(Oc3ccccc3)C(=O)N2CCc2ccc(F)cc2)cc1 (centres undefined)	n	n	n	n	x	x	x	x
Cc1ccc(S(=O)(=O)Oc2ccccc2/C=N/N=C(N)N)cc1	149	n	n	n	n	n	n	n
COc1ccc(OCc2n(CC(=O)OC3CC(C)CCC3C(C)C)c3ccccc3[n+]2C)cc1 (centres undefined)	162.0	n	n	x	n	n	n	n
Cc1ccc(Nc2cc(C)nc(NCc3ccccc3)n2)cc1	151	n	n	n	n	n	n	n
COc1ccccc1C1CC(c2ccccc2)Nc2ncnn21 (centres undefined)	n	80[inhibitor]	n	n	x	n	n	n
CCOc1cccc2c1OC(c1cc(OC)c(OC)c(OC)c1)N1N=C(c3ccc(C)o3)CC21 (centres undefined)	6.0	15.0[inhibitor]	n	n	x	n	n	n
CCN1CCc2nc(NC(=O)Cc3ccc4c(c3)OCCO4)sc2C1	140	n	n	n	n	n	n	n
CCOc1ccc(Oc2c(/C=N/NC(=O)C3CC3)c(C)nn2-c2ccccc2)cc1	n	131	n	n	x	n	n	n
Clc1ccc(SCc2csc(N3CCOCC3)n2)cc1	n	74[inhibitor]	n	x	n	n	n	n
COC(=O)C1=C(C)N(CC2CC2)C(=NCc2cc(OC)c(OC)c(OC)c2)N[C@H]1c1ccccc1	n	n	n	x	x	x	x	x
Cc1cc(C)cc(N(C(=O)c2cccs2)C2C=CS(=O)(=O)C2)c1 (centres undefined)	n	n	n	n	n	x	x	x
CC[n+]1c(/C=C/c2c[nH]c3ccccc23)ccc2cc(C)ccc21	x	n	119	n	n	n	n	n
COCCCNCCCCSc1ccc(Cl)cc1	n	52.0[inhibitor]	n	n	x	n	n	n
CC(C)(C)NC(=S)NCc1ccc2c(c1)OCO2	n	n	n	n	n	x	x	x
CCOC(=O)NC(=O)CSc1nnnn1-c1ccc(Cl)cc1	n	n	n	n	n	x	x	x
O=C(O)CCN1C(=O)c2ccc(NC(=O)C(c3ccccc3)c3ccccc3)cc2C1=O	n	n	n	x	n	x	x	x
O=C(CN1CCCC1)Nc1ccccc1Sc1ccccc1	n	n	n	n	x	x	x	x
CCc1cc(=O)oc2cc(C)cc(OCC(=O)NC(Cc3ccc(Cl)cc3)C(=O)O)c12 (centres undefined)	n	n	n	x	x	x	x	x
Cc1cc(C)c2sc(N(CCN(C)C)C(=O)c3c(F)cccc3F)nc2c1	n	n	n	n	n	x	x	x
COc1ccc(-c2nc(-c3ccc(C(=O)O)cc3)no2)cc1	n	n	n	x	n	x	x	x
SMILES	MEKK2 WT-MEK5	MEKK3 PB1 HTS	MEKK2 mut-MEK5	Arbovirus inh	Pf gametocyte	MEKK2wt confirm	MEKK2mut confirm	MEKK3-MEK5 inh
CCN(c1ccccc1)S(=O)(=O)c1cc2c(cc1C)NC(=O)CO2	n	n	n	x	x	x	x	x
CCN(CC)CCC(c1ccc(N(C)C)cc1)c1c(OC)cc(OC)c2ccc(=O)oc12 (centres undefined)	n	n	n	x	x	x	x	x
COc1ccc(/C=N/NC(=O)c2nc(-c3ccccc3)n(-c3ccccc3)n2)cc1OC	n	151	n	n	n	n	n	n
CC(C)(C)NC(=O)c1ccc2c(c1)C1C3CCC(C3)C1C(c1ccccc1)N2 (centres undefined)	n	198	n	n	x	n	n	n
CC1(C)C(=O)NC(=O)N1Cc1ccccc1	x	x	x	x	n	x	x	x
COc1cc(C(CC(=O)Nc2ccc(C)cn2)N2Cc3ccccc3C2=O)cc(OC)c1OC (centres undefined)	n	n	n	x	x	x	x	x
